The results in this text go back to PubChem BioAssay (NCI).

Holding throughout (experiment): NCI-60 one-dose screen, 48 h (100 = growth as untreated, 0 = no growth, -100 = all killed)
What all share (conditions): 10 µM unless noted

Experiment [1] has as its system NCI-H23 lung.
In experiment [2] the test system is NCI-H226 lung.
For experiment [3], the system named is NCI-H322M lung.
Experiment [4] relates to HOP-62 NSCLC.
Experiment [5] concerns NCI-H460 lung.
Experiment [6] concerns HOP-92 NSCLC.
For experiment [7], the system named is NCI-H522 lung.
Experiment [8] deals with A549/ATCC NSCLC.
Experiment [9] concerns 786-0 renal.
The test system of experiment [10] is COLO 205 colon.
The subject of experiment [11] is DU-145 prostate.
Experiment [12] concerns K-562 leukemia.
Experiment [13] has as its system MALME-3M melanoma.
Experiment [14] deals with MDA-MB-231 breast.
Experiment [15] has as its system SF-268 CNS.
For experiment [16], the system named is SF-295 CNS.
The test system of experiment [17] is SF-539 CNS.
The subject of experiment [18] is UACC-257 melanoma.
For experiment [19], the system named is M14 melanoma.

The panel holds about 83,000 compounds, 20% with a hit somewhere; the sample as a whole holds those more often.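 96-well plates, one dose, 48 hours. Percent growth reported; active if below 10.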 Unmarked numbers belong to inactive results. Active and inactive are the calls of the source.

For the compound `COc1ccc(-c2nc(N/N=C/c3cccc(O)c3)nc(N3CCOCC3)c2C#N)cc1`, the growth was 99.5% in [1]; 98.1% in [2]; 95% in experiment [3]; 90.7% in experiment [4]; 83.8% in experiment [5]; 47.7% in [6]. Besides, the growth in experiment [7] is 79.1%; in experiment [8], 81.7%; in experiment [9] it was 44.1%; in experiment [10], 74.1%; in experiment [11], 56%; in experiment [12] it was 58.3%. Besides, the growth in experiment [13] was 65.9%; in experiment [14] it was 74.9%; in experiment [15], 78.8%; in experiment [16] it was 69.7%; in experiment [17], 54.5%; in experiment [18], 57.9%. In [19], the growth is 57.5%.
For `COc1cccc2cc(-c3cc4ccccc4[nH]3)/c(=N/C(=S)Nc3ccc(C)cc3)oc12`, the growth in [1] is 67.9%; in experiment [2], 55.1%; in experiment [3], 80.1%; in [4], 22%; in experiment [5] it was 51.1%; in [6], -6.31% (active). Moreover, the growth in experiment [7] is 84.8%; in experiment [8] it was 79.9%; in [9] it was 59%; in experiment [10], 99.4%; in experiment [11], 66.4%; in experiment [12], 80.4%. The growth in [13] was 66.6%; in experiment [14], 39.4%; in experiment [15], 72.3%; in [16], 79.5%; in [17] it was 45.7%; in experiment [18], 103%. The growth in experiment [19] was 95%.
Take `NC(=O)c1cccc(-c2cc(C(N)=O)ccc2Cl)c1`: the growth is 43.3% in experiment [1]; 69.1% in experiment [2]; 92.3% in experiment [3]; 35.9% in [4]; 98.2% in experiment [5]; 52% in [6]. Also, the growth is 23.4% in experiment [7]; 85% in experiment [8]; 48.7% in experiment [9]; 33.5% in [10]; 27.1% in experiment [11]; 8.24% (active) in [12]. Further, the growth is 46.4% in experiment [13]; 47.4% in experiment [14]; 45.3% in experiment [15]; 25% in [16]; -21% (active) in experiment [17]; 47.8% in [18]. Further, in experiment [19], the growth is 16.1%.
With `COc1ccc(-c2c(-c3ccccc3)noc2N)cc1OC`, the growth is 105% in experiment [1]; 113% in [2]; 96.1% in [3]; 124% in [4]; 116% in experiment [5]; 90.8% in experiment [6]. For the same compound, the growth in experiment [7] is 86.1%; in experiment [8] it was 93.8%; in [9], 96.4%; in experiment [10], 118%; in experiment [11] it was 104%; in [12] it was 95%. In addition, the growth is 102% in experiment [13]; 120% in [14]; 107% in [15]; 103% in experiment [16]; 115% in experiment [17]; 88.3% in experiment [18]. In addition, the growth in [19] was 98.4%.
As to `OC1(c2ccc(Cl)c(C(F)(F)F)c2)CCN(CCCC(c2ccc(F)cc2)c2ccc(F)cc2)CC1`, the growth in experiment [1] was -74.9% (active); in [2], 28.9%; in experiment [3], -75.5% (active); in experiment [4], -94.6% (active); in experiment [5], -95% (active); in experiment [6], -87.5% (active). For the same compound, the growth is -80.5% (active) in experiment [7]; -70.7% (active) in experiment [8]; -97.6% (active) in experiment [9]; -92.6% (active) in experiment [10]; -97% (active) in experiment [11]; -20.2% (active) in [12]. In addition, the growth in experiment [13] is -75.3% (active); in [14] it was -87.6% (active); in experiment [15], -90% (active); in experiment [16], -85.3% (active); in experiment [17], -74.6% (active); in experiment [18], -85.6% (active). In addition, the growth in experiment [19] is -84.8% (active).
In the case of `COc1cc(C2CC(c3cccc(Nc4ccncc4)c3)=NN2C(C)=O)cc(OC)c1OC` (configuration not stated), the growth in experiment [1] is 104%; in experiment [2], 96.8%; in [3], 102%; in experiment [4], 91.1%; in experiment [5], 103%; in experiment [6], 70.1%. The growth is 77.9% in [7]; 98.5% in [8]; 88% in experiment [9]; 95% in experiment [10]; 107% in [11]; 34.7% in [12]. Also, the growth in experiment [13] was 80%; in experiment [14], 92.8%; in [15] it was 94.4%; in experiment [16] it was 94.9%; in [17], 89.1%; in experiment [18], 91.5%. Moreover, the growth in experiment [19] is 100%.
Turning to `COc1ccc(-c2c[nH]c(C(=O)O)c2-c2cc(OC)c3c(c2OC)OCO3)cc1`, the growth is 98.9% in experiment [1]; 95.3% in [2]; 95% in experiment [3]; 95.6% in experiment [4]; 102% in experiment [5]; 110% in experiment [6]. The growth in [7] was 97%; in experiment [8], 103%; in experiment [9] it was 104%; in experiment [10], 102%; in experiment [11], 112%; in [12] it was 108%. Besides, the growth in experiment [13] is 96.1%; in experiment [14], 105%; in [15], 99.7%; in experiment [16] it was 103%; in experiment [17] it was 97.4%; in experiment [18], 98.7%. For the same compound, the growth in experiment [19] was 98.9%.
In the case of `COc1cc(/C=C/C(=O)c2ccc(Nc3ncnc4ccccc34)cc2)cc(OC)c1`, the growth in [1] is 72%; in [2] it was 80.2%; in [3], 76%; in [4], 139%; in experiment [5] it was 81.4%; in experiment [6] it was 87.3%. The growth in experiment [7] is 71.4%; in experiment [8], 41.2%; in experiment [9], 52.1%; in experiment [10], 151%; in experiment [11] it was 71.7%; in experiment [12], 4.61% (active). Further, the growth is 106% in experiment [13]; 82.9% in experiment [14]; 38.1% in experiment [15]; 60.8% in experiment [16]; 71.6% in experiment [17]; 93.5% in experiment [18]. Further, the growth in experiment [19] was 24.7%.
